In PubChem BioAssay (NCI):
About 79,000 compounds went through this panel and 15% of them were active in at least one assay; those are over-represented in the sample as a whole. A number with no mark means an inactive call. Active and inactive are the calls of the source. No stated cut-off is given here; in the data, active means growth inhibition above about 70%; inactive means the rest.

Key:
[1] = NCI Yeast Anticancer Drug Screen. Data for the rad52 strain (AID 147);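 further: 0% = growth of vehicle-treated control cultures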; settings: S. cerevisiae rad52 mutant growth inhibition, active compounds read high
Method in brief: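 Read-out: growth inhibition versus vehicle-treated controls. Cells were a DNA repair-deficient yeast strain treated with compounds.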

[2] = NCI Yeast Anticancer Drug Screen. Data for the wt1 strain (AID 149);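 further: 0% = growth of vehicle-treated wt1 cultures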; settings: S. cerevisiae wt1 strain (SPY 50644) growth inhibition, active compounds read high
Method in brief: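 Each compound is tested on wt1 yeast and the loss of growth versus vehicle gives the inhibition value.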

[3] = NCI Yeast Anticancer Drug Screen. Data for the rad50EPP+ strain (AID 151);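 further: 0% = growth of vehicle-treated control cultures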; settings: S. cerevisiae rad50 mutant strain, active compounds read high
Method in brief: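 Growth inhibition read against vehicle controls in rad50EPP+ yeast, a strain altered in DNA damage repair, after compound exposure.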

[4] = NCI Yeast Anticancer Drug Screen. Data for the mgt1 strain (AID 153); settings: S. cerevisiae mgt1 mutant growth inhibition, active compounds read high
Method in brief: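 mgt1 yeast grown with test compound; read-out is growth inhibition versus vehicle-treated cultures.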

[5] = NCI Yeast Anticancer Drug Screen. Data for the rad50 strain (AID 155);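 further: 0% = growth of vehicle-only cultures of the same strain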; settings: S. cerevisiae rad50 strain growth inhibition, active compounds read high
Method in brief: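 Vehicle-treated cultures provide the reference for the growth inhibition reported for compound-exposed, repair-deficient yeast.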

[6] = NCI Yeast Anticancer Drug Screen. Data for the mec2-1 strain (AID 157); settings: S. cerevisiae mec2-1 strain, active compounds read high
Method in brief: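 Yeast mec2-1 mutant treated with compound. Readout: growth inhibition vs vehicle controls.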

[7] = NCI Yeast Anticancer Drug Screen. Data for the rad14 strain (AID 159);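 further: 0% = growth of vehicle-treated control cultures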; settings: S. cerevisiae rad14 strain growth inhibition, active compounds read high
Method in brief: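 Inhibition of growth is reported for a repair-deficient yeast mutant following compound treatment, calculated relative to cultures that received vehicle.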

[8] = NCI Yeast Anticancer Drug Screen. Data for the sgs1 mgt1 strain (AID 161);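 further: 0% = growth of cultures given vehicle only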; settings: S. cerevisiae sgs1 mgt1 strain, active compounds read high
Method in brief: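 Test agents were incubated with a DNA-repair-mutant yeast strain. Growth was then read and compared against vehicle-treated controls.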

[9] = NCI Yeast Anticancer Drug Screen. Data for the CLN2oe strain (AID 163);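 further: 0% = growth of vehicle-only control cultures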; settings: S. cerevisiae CLN2oe strain, active compounds read high
Method in brief: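 Read-out: yeast growth inhibition, expressed relative to vehicle-only controls. The strain bears an engineered cell-cycle alteration.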

[10] = NCI Yeast Anticancer Drug Screen. Data for the cln2 rad14 strain (AID 165);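 further: 0% = growth equal to vehicle treated cultures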; settings: S. cerevisiae cln2 rad14 strain, active compounds read high
Method in brief: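 cln2 rad14 yeast strain; compound exposure; growth inhibition read vs vehicle controls.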

[11] = NCI Yeast Anticancer Drug Screen. Data for the bub3 strain (AID 167); settings: S. cerevisiae bub3 mutant strain, active compounds read high
Method in brief: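 Mutant yeast screening strain plus compound; vehicle-treated cultures serve as the 0% inhibition reference.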

[12] = NCI Yeast Anticancer Drug Screen. Data for the mlh1 strain (AID 171);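 further: 0% = growth of vehicle-treated control cultures of the same strain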; settings: S. cerevisiae mlh1 strain growth inhibition, active compounds read high
Method in brief: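 Read-out: growth inhibition versus vehicle controls. Strain: engineered yeast with a defined DNA repair or cell cycle defect, compound-treated.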

[13] = NCI Yeast Anticancer Drug Screen. Data for the sgs1 strain (AID 173);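 further: 0% = growth of vehicle-only control cultures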; settings: S. cerevisiae sgs1 mutant, active compounds read high
Method in brief: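 Read-out: yeast growth inhibition relative to vehicle controls, following compound exposure of a strain with a defined DNA repair/cell cycle alteration.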

[14] = NCI Yeast Anticancer Drug Screen. Data for the mlh1 rad18 strain (AID 175); settings: S. cerevisiae mlh1 rad18 strain growth inhibition, active compounds read high
Method in brief: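 Yeast w/ defined DNA-repair lesions; compound exposure; growth vs vehicle controls → % inhibition.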

[15] = NCI Yeast Anticancer Drug Screen. Data for the rad18 strain (AID 177); settings: S. cerevisiae rad18 mutant growth inhibition, active compounds read high
Method in brief: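 Readout: growth inhibition vs vehicle controls. Cells: genetically altered yeast strain, DNA repair defect.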

[16] = at 5.0 µM (retest, dose inferred, filed as 0.5)
[17] = at 50.0 µM (retest, dose inferred, filed as 5.0)

## CCCCCCCCCCCCOCCOCCOCC(N)=O
[1]; at 1.2 µM
  growth inhibition: 15%
[1]; at 3.7 µM
  growth inhibition: -11%
[1]; at 11.0 µM
  growth inhibition: 1%
[1]; at 33.0 µM
  growth inhibition: 97% (active)
[1]; at 100.0 µM
  growth inhibition: 96% (active)
[2]; at 1.2 µM
  growth inhibition: -39%
[2]; at 3.7 µM
  growth inhibition: -39%
[2]; at 11.0 µM
  growth inhibition: -41%
[2]; at 33.0 µM
  growth inhibition: 95% (active)
[2]; at 100.0 µM
  growth inhibition: 94% (active)
[3]; at 1.2 µM
  growth inhibition: -14%
[3]; at 3.7 µM
  growth inhibition: -20%
[3]; at 11.0 µM
  growth inhibition: -11%
[3]; at 33.0 µM
  growth inhibition: 10%
[3]; at 100.0 µM
  growth inhibition: 80% (active)
[4]; at 1.2 µM
  growth inhibition: 9%
[4]; at 3.7 µM
  growth inhibition: -8%
[4]; at 11.0 µM
  growth inhibition: -10%
[4]; at 33.0 µM
  growth inhibition: 97% (active)
[4]; at 100.0 µM
  growth inhibition: 96% (active)
[5]; at 1.2 µM
  growth inhibition: 6%
[5]; at 3.7 µM
  growth inhibition: -1%
[5]; [16]
  growth inhibition: 36%
[5]; at 11.0 µM
  growth inhibition: 10%
[5]; at 33.0 µM
  growth inhibition: 97% (active)
[5]; [17]
  growth inhibition: 36%
[5]; at 50.0 µM
  growth inhibition: 91.2% (active)
[5]; at 100.0 µM
  growth inhibition: 95% (active)
[6]; at 1.2 µM
  growth inhibition: -6%
[6]; at 3.7 µM
  growth inhibition: -6%
[6]; [16]
  growth inhibition: 39%
[6]; at 11.0 µM
  growth inhibition: 16%
[6]; at 33.0 µM
  growth inhibition: 97% (active)
[6]; [17]
  growth inhibition: 29%
[6]; at 50.0 µM
  growth inhibition: 92.5% (active)
[6]; at 100.0 µM
  growth inhibition: 95% (active)
[7]; at 1.2 µM
  growth inhibition: -9%
[7]; at 3.7 µM
  growth inhibition: -11%
[7]; at 11.0 µM
  growth inhibition: -17%
[7]; at 33.0 µM
  growth inhibition: 97% (active)
[7]; at 100.0 µM
  growth inhibition: 94% (active)
[8]; [16]
  growth inhibition: 5%
[8]; [17]
  growth inhibition: 98% (active)
[8]; at 50.0 µM
  growth inhibition: 93.3% (active)
[9]; at 1.2 µM
  growth inhibition: -15%
[9]; at 3.7 µM
  growth inhibition: -18%
[9]; at 11.0 µM
  growth inhibition: -13%
[9]; at 33.0 µM
  growth inhibition: 96% (active)
[9]; at 100.0 µM
  growth inhibition: 93% (active)
[10]; [16]
  growth inhibition: 61%
[10]; [17]
  growth inhibition: 97% (active)
[10]; at 50.0 µM
  growth inhibition: 89.5% (active)
[11]; at 1.2 µM
  growth inhibition: -6%
[11]; at 3.7 µM
  growth inhibition: 1%
[11]; [16]
  growth inhibition: 21%
[11]; at 11.0 µM
  growth inhibition: -13%
[11]; at 33.0 µM
  growth inhibition: 97% (active)
[11]; [17]
  growth inhibition: 97% (active)
[11]; at 50.0 µM
  growth inhibition: 91.5% (active)
[11]; at 100.0 µM
  growth inhibition: 94% (active)
[12]; at 1.2 µM
  growth inhibition: -12%
[12]; at 3.7 µM
  growth inhibition: -12%
[12]; at 11.0 µM
  growth inhibition: 6%
[12]; at 33.0 µM
  growth inhibition: 93% (active)
[12]; at 100.0 µM
  growth inhibition: 96% (active)
[13]; at 1.2 µM
  growth inhibition: -12%
[13]; at 3.7 µM
  growth inhibition: -15%
[13]; at 11.0 µM
  growth inhibition: -5%
[13]; at 33.0 µM
  growth inhibition: 96% (active)
[13]; at 100.0 µM
  growth inhibition: 94% (active)
[14]; [16]
  growth inhibition: 26%
[14]; [17]
  growth inhibition: 43%
[14]; at 50.0 µM
  growth inhibition: 91.1% (active)
[15]; at 1.2 µM
  growth inhibition: -18%
[15]; at 3.7 µM
  growth inhibition: -31%
[15]; at 11.0 µM
  growth inhibition: -18%
[15]; at 33.0 µM
  growth inhibition: 97% (active)
[15]; at 100.0 µM
  growth inhibition: 95% (active)

## C/C(=N\OCC(O)CNCCSCc1ccccc1)c1ccccc1Cl (stereo unspecified)
[1]; at 1.2 µM
  growth inhibition: 2%
[1]; at 3.7 µM
  growth inhibition: 5%
[1]; at 11.0 µM
  growth inhibition: 26%
[1]; at 33.0 µM
  growth inhibition: 45%
[1]; at 100.0 µM
  growth inhibition: 80% (active)
[2]; at 1.2 µM
  growth inhibition: -3%
[2]; at 3.7 µM
  growth inhibition: 0%
[2]; at 11.0 µM
  growth inhibition: 6%
[2]; at 33.0 µM
  growth inhibition: 19%
[2]; at 100.0 µM
  growth inhibition: 40%
[3]; at 1.2 µM
  growth inhibition: -1%
[3]; at 3.7 µM
  growth inhibition: 0%
[3]; at 11.0 µM
  growth inhibition: 2%
[3]; at 33.0 µM
  growth inhibition: 6%
[3]; at 100.0 µM
  growth inhibition: 12%
[4]; at 1.2 µM
  growth inhibition: 4%
[4]; at 3.7 µM
  growth inhibition: 9%
[4]; at 11.0 µM
  growth inhibition: 34%
[4]; at 33.0 µM
  growth inhibition: 85% (active)
[4]; at 100.0 µM
  growth inhibition: 100% (active)
[5]; at 1.2 µM
  growth inhibition: 12%
[5]; at 3.7 µM
  growth inhibition: -12%
[5]; [16]
  growth inhibition: 40%
[5]; at 11.0 µM
  growth inhibition: 64%
[5]; at 33.0 µM
  growth inhibition: 77% (active)
[5]; [17]
  growth inhibition: 69%
[5]; at 50.0 µM
  growth inhibition: 80.9% (active)
[5]; at 100.0 µM
  growth inhibition: 95% (active)
[6]; at 1.2 µM
  growth inhibition: 3%
[6]; at 3.7 µM
  growth inhibition: 4%
[6]; [16]
  growth inhibition: 2%
[6]; at 11.0 µM
  growth inhibition: 28%
[6]; at 33.0 µM
  growth inhibition: 50%
[6]; [17]
  growth inhibition: 48%
[6]; at 50.0 µM
  growth inhibition: 82.7% (active)
[6]; at 100.0 µM
  growth inhibition: 88% (active)
[7]; at 1.2 µM
  growth inhibition: 30%
[7]; at 3.7 µM
  growth inhibition: 46%
[7]; at 11.0 µM
  growth inhibition: 85% (active)
[7]; at 33.0 µM
  growth inhibition: 99% (active)
[7]; at 100.0 µM
  growth inhibition: 99% (active)
[8]; [16]
  growth inhibition: 30%
[8]; [17]
  growth inhibition: 58%
[8]; at 50.0 µM
  growth inhibition: 87.5% (active)
[9]; at 1.2 µM
  growth inhibition: -3%
[9]; at 3.7 µM
  growth inhibition: 12%
[9]; at 11.0 µM
  growth inhibition: 30%
[9]; at 33.0 µM
  growth inhibition: 47%
[9]; at 100.0 µM
  growth inhibition: 75% (active)
[10]; [16]
  growth inhibition: 14%
[10]; [17]
  growth inhibition: 61%
[10]; at 50.0 µM
  growth inhibition: 66.8%
[11]; at 1.2 µM
  growth inhibition: 6%
[11]; at 3.7 µM
  growth inhibition: 25%
[11]; [16]
  growth inhibition: 29%
[11]; at 11.0 µM
  growth inhibition: 54%
[11]; at 33.0 µM
  growth inhibition: 81% (active)
[11]; [17]
  growth inhibition: 73% (active)
[11]; at 50.0 µM
  growth inhibition: 86% (active)
[11]; at 100.0 µM
  growth inhibition: 97% (active)
[12]; at 1.2 µM
  growth inhibition: 3%
[12]; at 3.7 µM
  growth inhibition: 4%
[12]; at 11.0 µM
  growth inhibition: 24%
[12]; at 33.0 µM
  growth inhibition: 71% (active)
[12]; at 100.0 µM
  growth inhibition: 99% (active)
[13]; at 1.2 µM
  growth inhibition: 8%
[13]; at 3.7 µM
  growth inhibition: 17%
[13]; at 11.0 µM
  growth inhibition: 41%
[13]; at 33.0 µM
  growth inhibition: 69%
[13]; at 100.0 µM
  growth inhibition: 97% (active)
[14]; [16]
  growth inhibition: 21%
[14]; [17]
  growth inhibition: 41%
[14]; at 50.0 µM
  growth inhibition: 95.3% (active)
[15]; at 1.2 µM
  growth inhibition: 12%
[15]; at 3.7 µM
  growth inhibition: 32%
[15]; at 11.0 µM
  growth inhibition: 55%
[15]; at 33.0 µM
  growth inhibition: 80% (active)
[15]; at 100.0 µM
  growth inhibition: 97% (active)
